Holding throughout (assay): DAPPL (digital affinity profiling via proximity ligation, sequencing); 10 mM Tris-HCl pH 7.5, 50 mM NaCl, 1 mM DTT, 4% glycerol, room temperature, 30 min; GST-TFs on glutathione beads, 16-mer random dsDNA library, 0.1% formaldehyde crosslink after washing; high values mean tight binding
Holding throughout (conditions): protein: recombinant; tags: N-terminal GST; dsDNA, one strand shown

The target in one experiment is T1, FLI1 (Homo sapiens, UniProt Q01543 1-452).
T1 sequence: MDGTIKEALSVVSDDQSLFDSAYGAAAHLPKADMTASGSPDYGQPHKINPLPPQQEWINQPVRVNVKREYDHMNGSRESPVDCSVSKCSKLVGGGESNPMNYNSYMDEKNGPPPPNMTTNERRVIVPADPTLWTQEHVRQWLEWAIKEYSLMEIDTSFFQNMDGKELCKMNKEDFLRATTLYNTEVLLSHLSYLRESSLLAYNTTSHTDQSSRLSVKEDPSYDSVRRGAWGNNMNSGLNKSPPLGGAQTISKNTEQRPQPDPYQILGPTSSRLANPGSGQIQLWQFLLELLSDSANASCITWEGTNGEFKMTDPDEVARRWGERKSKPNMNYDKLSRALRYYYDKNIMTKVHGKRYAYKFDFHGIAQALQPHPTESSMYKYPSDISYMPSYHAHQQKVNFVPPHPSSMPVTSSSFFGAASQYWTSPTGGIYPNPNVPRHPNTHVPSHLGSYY
The essentials: (§1)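 Pools of DNA-barcoded human transcription factors, expressed in yeast as GST fusions on glutathione beads and combined with a tag-only sample, were incubated with 200 nmole of a 16-mer random double-stranded DNA library. Incubation took 30 min at room temperature in Tris/NaCl/DTT/glycerol buffer and was followed by washing, 0.1% formaldehyde crosslinking, proximity ligation (BsaI/T4 ligase, 1 h, 37 °C), PCR amplification and sequencing on an Illumina NextSeq500. Binding signal is the ratio of a hexamer's read frequency for a factor to its frequency for the tag-only sample.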

The target of the next experiment is T2, ELK1 (Homo sapiens, UniProt P19419 1-428).
T2 sequence: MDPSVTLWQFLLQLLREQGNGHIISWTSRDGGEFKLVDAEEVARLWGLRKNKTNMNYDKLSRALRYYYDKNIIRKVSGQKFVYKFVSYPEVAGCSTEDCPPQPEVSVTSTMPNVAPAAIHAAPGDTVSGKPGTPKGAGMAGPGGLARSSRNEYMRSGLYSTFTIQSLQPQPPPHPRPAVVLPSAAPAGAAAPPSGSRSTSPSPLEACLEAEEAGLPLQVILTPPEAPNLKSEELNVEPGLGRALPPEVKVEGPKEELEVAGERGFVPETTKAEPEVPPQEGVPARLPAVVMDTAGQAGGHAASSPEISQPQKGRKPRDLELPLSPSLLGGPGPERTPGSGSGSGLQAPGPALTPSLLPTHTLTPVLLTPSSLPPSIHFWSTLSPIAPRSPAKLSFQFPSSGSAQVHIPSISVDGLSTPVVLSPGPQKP
The essentials: as §1

The next experiment has as its target T3, GABPA (Homo sapiens, UniProt Q06546 1-454).
T3 sequence: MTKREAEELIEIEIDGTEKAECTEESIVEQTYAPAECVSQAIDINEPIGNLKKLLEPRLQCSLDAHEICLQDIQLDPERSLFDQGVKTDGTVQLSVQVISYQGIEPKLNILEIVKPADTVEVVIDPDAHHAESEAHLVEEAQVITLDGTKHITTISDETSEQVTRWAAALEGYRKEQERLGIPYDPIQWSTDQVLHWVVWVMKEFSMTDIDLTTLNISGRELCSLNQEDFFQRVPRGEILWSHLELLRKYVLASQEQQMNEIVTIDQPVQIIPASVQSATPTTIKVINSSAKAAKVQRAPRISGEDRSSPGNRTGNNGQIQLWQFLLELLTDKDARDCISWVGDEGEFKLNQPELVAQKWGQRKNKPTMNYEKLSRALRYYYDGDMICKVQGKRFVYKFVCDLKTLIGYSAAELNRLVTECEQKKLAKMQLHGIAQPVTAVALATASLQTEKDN
The essentials:
as §1

For the next experiment, the target named is T4, ERG (Homo sapiens, UniProt P11308 1-479).
T4 sequence: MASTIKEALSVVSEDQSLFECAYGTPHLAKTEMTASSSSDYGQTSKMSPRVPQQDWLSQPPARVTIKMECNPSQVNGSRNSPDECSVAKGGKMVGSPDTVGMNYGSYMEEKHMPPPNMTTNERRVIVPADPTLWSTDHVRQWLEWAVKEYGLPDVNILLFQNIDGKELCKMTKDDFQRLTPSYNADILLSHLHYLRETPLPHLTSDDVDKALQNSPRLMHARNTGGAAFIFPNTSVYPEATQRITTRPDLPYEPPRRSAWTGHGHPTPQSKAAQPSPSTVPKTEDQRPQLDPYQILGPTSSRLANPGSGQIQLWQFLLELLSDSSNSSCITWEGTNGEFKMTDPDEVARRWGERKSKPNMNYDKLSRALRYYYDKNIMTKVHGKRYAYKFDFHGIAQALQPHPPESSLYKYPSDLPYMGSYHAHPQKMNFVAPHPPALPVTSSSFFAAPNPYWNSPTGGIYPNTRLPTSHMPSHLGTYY
The essentials:
as §1

The next experiment deals with ELF1 (Homo sapiens, UniProt P32519 1-619). Summed up: as §1
ELF1, sequence (P32519 whole entry): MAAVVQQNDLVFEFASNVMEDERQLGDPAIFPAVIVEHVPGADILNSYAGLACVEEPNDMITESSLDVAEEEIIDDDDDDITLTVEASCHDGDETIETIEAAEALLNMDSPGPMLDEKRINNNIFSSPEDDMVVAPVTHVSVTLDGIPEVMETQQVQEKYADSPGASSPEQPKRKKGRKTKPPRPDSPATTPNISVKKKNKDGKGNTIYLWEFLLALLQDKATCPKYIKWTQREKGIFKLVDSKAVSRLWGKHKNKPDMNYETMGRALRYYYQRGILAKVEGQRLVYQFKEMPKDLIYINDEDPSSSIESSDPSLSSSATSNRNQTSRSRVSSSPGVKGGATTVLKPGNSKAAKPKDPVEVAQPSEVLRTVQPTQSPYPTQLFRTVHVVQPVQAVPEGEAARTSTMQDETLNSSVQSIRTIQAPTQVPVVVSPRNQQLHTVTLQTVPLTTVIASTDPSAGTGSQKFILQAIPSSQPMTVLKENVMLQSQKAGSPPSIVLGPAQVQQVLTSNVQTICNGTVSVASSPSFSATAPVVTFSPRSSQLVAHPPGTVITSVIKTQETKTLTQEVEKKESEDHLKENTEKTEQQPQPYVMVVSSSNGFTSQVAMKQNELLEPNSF
In the next experiment the target is T5, EHF (Homo sapiens, UniProt Q9NZC4 1-300).
T5 sequence: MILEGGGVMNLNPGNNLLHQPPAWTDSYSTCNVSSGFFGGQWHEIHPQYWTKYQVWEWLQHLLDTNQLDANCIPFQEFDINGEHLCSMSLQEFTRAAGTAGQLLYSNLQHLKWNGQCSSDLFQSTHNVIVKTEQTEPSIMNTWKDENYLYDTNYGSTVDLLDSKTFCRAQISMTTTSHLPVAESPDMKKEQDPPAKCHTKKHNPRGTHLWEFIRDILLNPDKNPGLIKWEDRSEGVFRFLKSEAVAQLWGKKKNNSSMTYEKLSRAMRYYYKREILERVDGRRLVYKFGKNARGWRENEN
Summed up:
as §1

The next experiment deals with SPI1 (Homo sapiens, UniProt P17947 1-270). Summed up:
as §1

The target in a further experiment is T6, FEV (Homo sapiens, UniProt Q99581 1-238).
T6 sequence: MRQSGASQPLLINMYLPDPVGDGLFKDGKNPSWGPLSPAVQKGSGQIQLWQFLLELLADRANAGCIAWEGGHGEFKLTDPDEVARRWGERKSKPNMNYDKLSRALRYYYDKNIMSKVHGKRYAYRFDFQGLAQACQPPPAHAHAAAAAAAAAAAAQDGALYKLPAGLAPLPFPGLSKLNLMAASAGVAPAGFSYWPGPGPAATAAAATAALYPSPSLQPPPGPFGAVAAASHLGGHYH
Summed up:
as §1

Another experiment concerns the target ETV5 (Homo sapiens, UniProt P41161 1-510). Summed up:
as §1

The target in a further experiment is T7, SPIC (Homo sapiens, UniProt Q8N5J4 1-248).
T7 sequence: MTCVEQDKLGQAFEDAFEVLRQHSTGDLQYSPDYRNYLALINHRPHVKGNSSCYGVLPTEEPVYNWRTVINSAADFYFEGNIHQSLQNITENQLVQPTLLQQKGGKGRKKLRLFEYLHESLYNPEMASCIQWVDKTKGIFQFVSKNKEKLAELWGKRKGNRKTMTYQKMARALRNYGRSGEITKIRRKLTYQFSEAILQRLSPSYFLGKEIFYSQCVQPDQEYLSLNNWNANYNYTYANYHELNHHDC
The essentials:
as §1

The next experiment has as its target ELF4 (Homo sapiens, UniProt Q99607 1-663). Summed up: as §1
Another experiment concerns the target ETV1 (Homo sapiens, UniProt P50549 1-477). The essentials: as §1
A further experiment has as its target T8, ERF (Homo sapiens, UniProt P50548 1-548).
T8 sequence: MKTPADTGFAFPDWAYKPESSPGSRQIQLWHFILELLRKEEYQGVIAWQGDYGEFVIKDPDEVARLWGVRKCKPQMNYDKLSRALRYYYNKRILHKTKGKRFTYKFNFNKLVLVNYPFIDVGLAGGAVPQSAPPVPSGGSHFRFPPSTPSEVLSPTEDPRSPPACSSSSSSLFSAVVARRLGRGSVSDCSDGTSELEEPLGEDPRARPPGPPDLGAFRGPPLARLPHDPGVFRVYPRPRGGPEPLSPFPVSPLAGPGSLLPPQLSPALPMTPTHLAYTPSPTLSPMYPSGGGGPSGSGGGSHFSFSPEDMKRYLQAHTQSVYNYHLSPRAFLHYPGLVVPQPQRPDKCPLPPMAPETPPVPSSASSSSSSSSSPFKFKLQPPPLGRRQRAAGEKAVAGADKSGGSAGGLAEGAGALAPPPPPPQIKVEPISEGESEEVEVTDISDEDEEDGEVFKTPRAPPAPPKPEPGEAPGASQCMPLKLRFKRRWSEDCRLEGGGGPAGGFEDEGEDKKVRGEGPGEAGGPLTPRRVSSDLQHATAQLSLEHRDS
The essentials: as §1

A further experiment deals with T9, ETV3L (Homo sapiens, UniProt Q6ZN32 1-361).
T9 sequence: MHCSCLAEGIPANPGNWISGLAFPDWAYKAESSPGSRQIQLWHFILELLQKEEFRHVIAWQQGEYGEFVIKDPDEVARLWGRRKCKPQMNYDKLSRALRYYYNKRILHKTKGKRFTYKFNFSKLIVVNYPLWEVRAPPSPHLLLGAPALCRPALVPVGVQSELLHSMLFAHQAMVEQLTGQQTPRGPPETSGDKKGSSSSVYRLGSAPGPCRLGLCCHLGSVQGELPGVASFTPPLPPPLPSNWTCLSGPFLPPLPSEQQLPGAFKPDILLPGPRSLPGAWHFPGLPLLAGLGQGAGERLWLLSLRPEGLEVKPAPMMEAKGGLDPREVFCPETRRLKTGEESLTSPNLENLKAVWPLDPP
The essentials:
as §1

Another experiment addresses T10, ETS2 (Homo sapiens, UniProt P15036 1-469).
T10 sequence: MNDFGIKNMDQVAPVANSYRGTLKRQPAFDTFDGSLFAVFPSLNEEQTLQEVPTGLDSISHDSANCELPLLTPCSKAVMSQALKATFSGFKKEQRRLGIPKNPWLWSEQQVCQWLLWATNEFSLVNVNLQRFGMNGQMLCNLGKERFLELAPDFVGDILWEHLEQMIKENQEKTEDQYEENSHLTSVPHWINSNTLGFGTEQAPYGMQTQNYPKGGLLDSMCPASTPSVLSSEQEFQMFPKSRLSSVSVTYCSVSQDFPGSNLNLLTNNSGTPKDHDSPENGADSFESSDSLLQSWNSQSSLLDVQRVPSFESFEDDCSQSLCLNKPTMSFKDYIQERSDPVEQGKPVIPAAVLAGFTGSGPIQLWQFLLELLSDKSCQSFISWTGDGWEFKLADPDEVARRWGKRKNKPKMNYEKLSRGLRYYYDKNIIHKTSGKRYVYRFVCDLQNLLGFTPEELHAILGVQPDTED
Summed up: as §1

A further experiment addresses T11, SPDEF (Homo sapiens, UniProt O95238 1-335).
T11 sequence: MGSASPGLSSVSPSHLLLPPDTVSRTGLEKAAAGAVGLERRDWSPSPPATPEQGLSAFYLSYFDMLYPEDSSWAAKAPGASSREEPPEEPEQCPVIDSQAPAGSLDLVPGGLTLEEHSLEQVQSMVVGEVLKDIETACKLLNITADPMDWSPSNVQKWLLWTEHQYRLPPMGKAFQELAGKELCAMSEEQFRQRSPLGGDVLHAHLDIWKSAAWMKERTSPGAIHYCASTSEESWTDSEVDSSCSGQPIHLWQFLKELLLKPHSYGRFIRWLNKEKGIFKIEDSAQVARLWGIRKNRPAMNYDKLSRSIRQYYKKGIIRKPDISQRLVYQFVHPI
The essentials:
as §1

The target of another experiment is T12, ELF5 (Homo sapiens, UniProt Q9UKW6-2 1-255).
T12 sequence: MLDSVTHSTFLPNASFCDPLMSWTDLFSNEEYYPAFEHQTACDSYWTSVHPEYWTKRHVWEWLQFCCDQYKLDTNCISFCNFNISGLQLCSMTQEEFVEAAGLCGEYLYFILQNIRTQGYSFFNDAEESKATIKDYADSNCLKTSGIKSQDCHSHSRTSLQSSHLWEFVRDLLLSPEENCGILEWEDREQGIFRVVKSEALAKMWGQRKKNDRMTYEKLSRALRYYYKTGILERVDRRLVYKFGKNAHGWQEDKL
Summed up: as §1

A further experiment concerns the target ETV6 (Homo sapiens, UniProt P41212 1-452). Summed up:
as §1

ELF4, sequence (Q99607 whole entry): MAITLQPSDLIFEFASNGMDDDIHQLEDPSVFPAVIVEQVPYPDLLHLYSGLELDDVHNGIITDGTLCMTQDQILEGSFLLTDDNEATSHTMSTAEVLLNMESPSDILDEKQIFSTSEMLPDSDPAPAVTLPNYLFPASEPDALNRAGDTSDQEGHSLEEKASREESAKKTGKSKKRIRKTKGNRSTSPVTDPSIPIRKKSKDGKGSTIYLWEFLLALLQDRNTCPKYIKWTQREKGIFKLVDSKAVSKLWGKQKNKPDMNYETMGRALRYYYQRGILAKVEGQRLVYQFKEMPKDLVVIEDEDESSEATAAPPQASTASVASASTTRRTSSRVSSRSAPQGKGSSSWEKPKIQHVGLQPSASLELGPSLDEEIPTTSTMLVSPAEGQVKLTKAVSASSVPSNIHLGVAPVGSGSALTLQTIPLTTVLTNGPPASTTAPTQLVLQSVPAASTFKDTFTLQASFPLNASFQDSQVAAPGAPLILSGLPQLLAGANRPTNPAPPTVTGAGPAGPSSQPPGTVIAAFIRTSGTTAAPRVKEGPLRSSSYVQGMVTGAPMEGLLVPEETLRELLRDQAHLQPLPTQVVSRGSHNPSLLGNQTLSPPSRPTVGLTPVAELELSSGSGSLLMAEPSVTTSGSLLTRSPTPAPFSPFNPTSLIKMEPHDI
ETV6, sequence (P41212 whole entry): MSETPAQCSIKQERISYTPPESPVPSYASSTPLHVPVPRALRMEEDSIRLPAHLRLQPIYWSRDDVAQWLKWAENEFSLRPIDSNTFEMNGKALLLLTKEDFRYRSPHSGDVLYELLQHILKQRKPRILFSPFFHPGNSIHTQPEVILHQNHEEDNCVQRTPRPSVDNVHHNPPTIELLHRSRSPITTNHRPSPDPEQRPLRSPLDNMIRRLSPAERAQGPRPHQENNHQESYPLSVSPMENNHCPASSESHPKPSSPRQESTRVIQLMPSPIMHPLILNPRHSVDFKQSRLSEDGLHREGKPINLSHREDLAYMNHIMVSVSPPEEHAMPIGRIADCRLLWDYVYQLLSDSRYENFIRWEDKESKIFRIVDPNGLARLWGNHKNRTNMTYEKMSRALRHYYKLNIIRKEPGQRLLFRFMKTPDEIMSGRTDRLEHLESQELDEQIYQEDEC
ETV1, sequence (P50549 whole entry): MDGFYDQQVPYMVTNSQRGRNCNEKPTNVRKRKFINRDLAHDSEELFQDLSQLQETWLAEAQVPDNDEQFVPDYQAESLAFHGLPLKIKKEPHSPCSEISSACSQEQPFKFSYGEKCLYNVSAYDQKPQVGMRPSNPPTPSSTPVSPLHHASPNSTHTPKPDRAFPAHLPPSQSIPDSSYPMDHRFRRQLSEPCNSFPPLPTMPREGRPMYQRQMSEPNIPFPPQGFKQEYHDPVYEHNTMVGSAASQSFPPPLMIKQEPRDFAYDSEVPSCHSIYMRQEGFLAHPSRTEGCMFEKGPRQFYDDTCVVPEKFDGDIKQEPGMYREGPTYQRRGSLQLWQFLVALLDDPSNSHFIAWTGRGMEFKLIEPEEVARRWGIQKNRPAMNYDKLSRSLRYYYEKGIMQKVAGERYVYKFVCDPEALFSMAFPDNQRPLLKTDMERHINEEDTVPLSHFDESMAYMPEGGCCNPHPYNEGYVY
ETV5, sequence (P41161 whole entry): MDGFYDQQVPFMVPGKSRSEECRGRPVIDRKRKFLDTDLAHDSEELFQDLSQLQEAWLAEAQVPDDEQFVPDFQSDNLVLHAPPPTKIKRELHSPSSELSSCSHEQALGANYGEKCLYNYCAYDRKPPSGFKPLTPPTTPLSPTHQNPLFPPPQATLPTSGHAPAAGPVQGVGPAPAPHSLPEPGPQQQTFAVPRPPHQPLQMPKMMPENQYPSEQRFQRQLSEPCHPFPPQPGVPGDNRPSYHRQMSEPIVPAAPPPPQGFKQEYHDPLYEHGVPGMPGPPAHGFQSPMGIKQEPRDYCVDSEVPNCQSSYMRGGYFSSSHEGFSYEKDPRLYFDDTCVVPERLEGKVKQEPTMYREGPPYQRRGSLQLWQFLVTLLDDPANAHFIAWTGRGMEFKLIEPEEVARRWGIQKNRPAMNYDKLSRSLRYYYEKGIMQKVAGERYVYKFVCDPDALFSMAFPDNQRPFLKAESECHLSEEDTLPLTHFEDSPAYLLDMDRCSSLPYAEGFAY

For CATACG, the binding signal was 1.05 fold enrichment (6-mer frequency, TF over GST control) in the experiment with FLI1; 1.01 fold enrichment (6-mer frequency, TF over GST control) with ELK1; 1.03 fold enrichment (6-mer frequency, TF over GST control) in the experiment with GABPA; 1.06 fold enrichment (6-mer frequency, TF over GST control) in the experiment with ERG; 1.08 fold enrichment (6-mer frequency, TF over GST control) with ELF1; 1.07 fold enrichment (6-mer frequency, TF over GST control) with EHF. Also, the binding signal with SPI1 is 1.06 fold enrichment (6-mer frequency, TF over GST control); with FEV, 1.05 fold enrichment (6-mer frequency, TF over GST control); with ETV5 it was 1.08 fold enrichment (6-mer frequency, TF over GST control); in the experiment with SPIC, 1.04 fold enrichment (6-mer frequency, TF over GST control); in the experiment with ELF4, 1.03 fold enrichment (6-mer frequency, TF over GST control); with ETV1, 1.06 fold enrichment (6-mer frequency, TF over GST control). Further, the binding signal with ERF was 1.13 fold enrichment (6-mer frequency, TF over GST control); with ETV3L, 1.12 fold enrichment (6-mer frequency, TF over GST control); with ETS2, 1.01 fold enrichment (6-mer frequency, TF over GST control); in the experiment with SPDEF, 1.1 fold enrichment (6-mer frequency, TF over GST control); in the experiment with ELF5 it was 1.06 fold enrichment (6-mer frequency, TF over GST control); in the experiment with ETV6, 1.01 fold enrichment (6-mer frequency, TF over GST control).

The values are drawn from PMC7862700, “An all-to-all approach to the identification of sequence-specific readers for epigenetic DNA modifications on cytosine”.
